High-throughput results: PubChem, National Center for Advancing Translational Sciences (NCATS)
Hits are enriched below; roughly 0.86% of the tested compounds scored in any of these assays.
AmpC detergent – blocks E. coli AmpC beta-lactamase in detergent assay | AID 485294 | AmpC hydrolysis of nitrocefin, absorbance 480 nm, 0.01% Triton | P00811 | 370,000 compounds, 0.041% hits | Potency, µM (highest dose often 114 µM), for inactives: at the top dose activity change, negative = inhibition, most hits filed as inhibitors;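 note: 0% = no-compound wells and -100% = no-enzyme wells; nearly all actives have a fitted effect of over 25% in size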
Target sequence (P00811 whole entry, looked up): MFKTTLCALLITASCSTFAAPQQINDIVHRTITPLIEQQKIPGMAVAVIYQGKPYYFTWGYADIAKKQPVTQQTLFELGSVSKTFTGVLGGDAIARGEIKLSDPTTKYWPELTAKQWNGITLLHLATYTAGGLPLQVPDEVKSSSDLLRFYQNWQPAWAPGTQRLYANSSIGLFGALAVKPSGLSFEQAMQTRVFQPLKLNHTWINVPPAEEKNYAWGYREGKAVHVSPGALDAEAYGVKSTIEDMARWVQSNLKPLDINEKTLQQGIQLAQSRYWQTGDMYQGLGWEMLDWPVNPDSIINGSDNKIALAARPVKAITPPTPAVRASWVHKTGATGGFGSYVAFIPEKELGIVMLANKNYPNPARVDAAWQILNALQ
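20 mM phosphate pH 7.0 + 0.01% (detergent screen) or 0.0001% Triton X-100; 5.3 nM AmpC reagent; cpd preinc 15 min RT; nitrocefin (800 uM stock) to start; A480 q20 s × 4 min; Activity was normalised to no-enzyme and no-compound control wells.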
AMA1 RON2 block – AMA1-RON2 (P. falciparum) interaction inhibition | AlphaScreen AMA1-biotinylated RON2 peptide binding | Potency, µM (titrated, usually from 58.2 µM), for inactives: at the top dose activity change, negative = inhibition, actives largely listed as inhibitors | 360,000 compounds, 0.2% hits | AID 720542;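 note: 0% = vehicle wells and -100% = peptide control; nearly all actives have a fitted effect of over 45% in size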
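AMA1 (3D7) with his tag at 25 nM final met compounds first, then biotinylated RON2 peptide at 25 nM; detection used donor plus acceptor beads, 10 µg/mL apiece, read by AlphaScreen after 30 min at room temperature.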
NS1 function inh – influenza NS1 inhibition; AID 2326; Potency, µM (highest dose often 46.1 µM), for inactives: at the top dose activity, positive = more growth; 270,000 compounds, 0.4% hits; calls by dose curve; note: actives are rising curves; nearly all actives have a fitted effect of over 50% in size
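A cell-based growth assay was used: compounds that relieve NS1-induced slow growth of budding yeast raise OD600. Assay medium was yeast nitrogen base with ammonium sulphate and -URA supplement, pH 6.0, with 2% galactose.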
AmpC inh no detg – blocks E. coli AmpC beta-lactamase in detergent-free assay; P00811; AmpC nitrocefin hydrolysis, absorbance 480 nm, 0.0001% Triton; Potency, µM (series often up to 57.1 µM), without a hit: at the top dose activity change, negative = inhibition, usual class: inhibitors; 330,000 compounds, 0.52% hits;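 note: plate controls were no compound for no effect and no enzyme for full effect; nearly all actives have a fitted effect of over 20% in size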
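AmpC (5.3 nM in the dispensed reagent) in 20 mM phosphate pH 7.0 with 0.01% (detergent screen) or 0.0001% Triton X-100 was preincubated with compounds for 15 min at room temperature. Nitrocefin was then added from an 800 uM solution, and hydrolysis was followed at 480 nm.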
* = called active by the depositor; ? = inconclusive; / = not tested or not shown; [ ] = dose if it differs, or a comment. Unless noted, calls come from the whole dose curve; as a rule, active = well fitted curve in the direction sought with a large enough effect; inconclusive = small, poorly fitted or top-dose-only effect, or another doubt; inactive = no such curve, though single readings can be large; an effect the other way counts as inactive or inconclusive. Potency is the fitted concentration of half-maximal effect.

SMILES	AmpC detergent	AMA1 RON2 block	NS1 function inh	AmpC inh no detg
COc1cc(OC)c(C2CC(=O)N3CN(c4ccccc4C)CSC3=C2C#N)cc1OC (stereo not given)	-7%	/	4µM*	1%
O=[N+]([O-])c1ccccc1-c1nc(-c2ccc(Br)o2)no1	-5%	25µM*	-4%	-22%
C=CCN(C)CC/C=C1\c2ccccc2CSc2ccccc21	-10%	14µM*	-9%	30%
CC1Cc2ccccc2N1Cc1cc(=O)c(OCC(=O)Nc2ccccc2)co1 (stereo not given)	-13%	-1%	/	35µM*
COc1ccc(-c2noc(CNC(=O)COc3cccc(C)c3C)n2)cc1	16%	/	/	/
Cc1cc(C)c(S(=O)(=O)N2CCCC(C(=O)NC3CCCC3)C2)c(C)c1 (stereo not given)	-15%	10%	-11%	35%
COc1ccccc1C(=O)Nc1cccc(C(=O)OCc2cc(=O)n3cc(C)sc3n2)c1	-10%	/	/	/
CCN=c1scc(C)n1/N=C/c1cc(Br)c(O)c(Br)c1	-14%	21%	/	-27%[11.4 µM]
CNC(=O)C[C@@H]1C(=O)N(c2ccc(Br)cc2)CC1(C)C	/	1%	/	/
COc1ccc(C(CCNCc2ccc(N(C)C)cc2)c2ccccc2)cc1 (stereo not given)	-2%	20µM*	-4%	1%
O=C1NC(=O)N(c2ccc(Cl)cc2)C(=O)/C1=C\c1ccc(Sc2nc3ccccc3[nH]2)o1	-8%	?	7%	18µM*
CCOC(=O)c1cnc(-n2[nH]c(C)cc2=O)[nH]c1=O	2%	1.6µM*	/	-16%
O=C1CC2(CCCCC2)CC(=O)N1CCc1ccccc1	/	0%	/	/
Cc1ccc(S(=O)(=O)N2CCC(C(=O)N[C@@H](C)C(=O)Nc3ccc4c(c3)OCO4)CC2)cc1	35µM*	11%	-25%	8%
COc1ccccc1C(=O)c1cn(CC(=O)Nc2ccccc2F)c2nc(C)ccc2c1=O	3%	/	/	/
Cc1ccc(C)c(NS(=O)(=O)c2ccc3c(c2)Cc2cc(S(=O)(=O)Nc4cc(C)ccc4C)ccc2-3)c1	-9%	20%	9%	7.9µM*
COC(=O)c1ccccc1NC(=O)C1CCN(S(C)(=O)=O)CC1	0%	-3%	6%	0.16µM*
COc1ccc2c(c1)CC/C(=C\Nc1ccc3c(c1)OCO3)C2=O	-8%	-4%	-70%	10µM*
CN(CC(=O)Nc1ccccn1)S(=O)(=O)c1ccc(Cl)cc1	0%	-12%	-1%	-12%
Cn1c(=O)oc2cc(S(=O)(=O)N3CCCC(C(=O)N4CC=C(c5ccccc5)CC4)C3)ccc21 (stereo not given)	-9%	/	10µM*	77%
CCCN1/C(=C2/SC(=S)N(CC)C2=O)C=Cc2ccccc21	?	3.2µM*	8%	-16%
Cc1ccc(S(=O)(=O)N2C[C@@H](C)[C@]3(C2)[C@H](O)[C@H](OC(=O)NC2CCCC2)C[C@H]2C(=O)N(c4ccccc4)C(=O)[C@H]23)cc1	/	-8%	/	/
COc1cc(C(C)n2nnc3ccccc32)ccc1O (stereo not given)	/	-7%	/	/
COc1cc(NS(=O)(=O)c2ccc(NC(=S)Nc3ccccc3)cc2)nc(OC)n1	4%	-3%	4%	2%
COc1ccc2[nH]c3c(c2c1)CCN1C(=O)N([C@@H](C)C(=O)NCc2ccc(C)cc2)C(=O)[C@]31C	-13%	-19%	19%	68%
SMILES	AmpC detergent	AMA1 RON2 block	NS1 function inh	AmpC inh no detg
CC1=CC(=O)C=CC1=Nc1ccc(N(C)C)cc1	/	4µM*	/	/
COc1ccc(-c2nnc3c4ccccc4c(-c4ccccc4)nn23)cc1	22%	/	/	/
CC(=O)N(Cc1cccnc1)c1nc2c(C)cc(C)cc2s1	0%	/	/	/
N#CC1=C(N)Oc2cc(N)ccc2C1c1ccc(F)cc1 (stereo not given)	-11%	-5%	22%	-34%
Cc1cc(=O)n(CCc2ccccc2)c(O)c1C#N	-3%	-13%	-8%	2.5µM*
Cc1ccc(C(C)C)c(OCc2ccc(C(=O)N/N=C/c3cccc(O)c3O)cc2)c1	-10%	41%	-32%	8.9µM*
Cc1nn(C)c(Oc2cccc(Cl)c2)c1C#N	-11%	21%	/	-2%
COc1ccc(N2C(=O)CC(=O)NC2=O)cc1	1%	-4%	4%	-32%
CCOc1ccccc1NS(=O)(=O)c1ccc2c(c1)CC(C)N2C(=O)C1CC1 (stereo not given)	3%	/	/	/
O=C(O)Cc1sc(Nc2cccc3ccccc23)nc1-c1ccc(Cl)cc1	0%	0%	5%	7.9µM*
CC1CCCN(C2=C(NS(=O)(=O)c3ccc(Br)cc3)C(=O)c3ccccc3C2=O)C1 (stereo not given)	?	?	-20%	-38%
CC(=O)Nc1nnc(-c2ccc(Cl)s2)o1	5%	67%	2%	1.6µM*
COc1cc(C2NC(=S)NC(C)=C2C(=O)c2ccccc2)ccc1O (stereo not given)	-5%	-2%	25%	14µM*
COc1ccc(-c2noc(CCC(=O)NCc3cccnc3)n2)cc1OC	?	-4%	6%	2%
